The target in experiment [1] is Thyrotropin receptor (Homo sapiens) (UniProt P16473). Kind of experiment: qHTS assay to identify small molecule antagonists of the thyroid stimulating hormone receptor (TSHR) signaling pathway (AID 1259385; calls by dose curve; further: nearly all actives have a fitted effect of over 20% in size). The essentials: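 TSHR-HEK293 cells were plated and held 18 h at 37C/5% CO2, then given compound plus Ro20-1724 and stimulated with TSH at 1.5 ng/mL final. After 30 min at room temperature, cAMP was detected with cAMP-d2/anti-cAMP-cryptate (1 h) by fluorescence.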
(qHTS replaces the single test concentration by a dilution series.)

Experiment [2] is described as follows: qHTS assay to identify small molecule agonists of the estrogen receptor alpha (ER-alpha) signaling pathway in the presence of an antagonist - cell viability counter screen (AID 1259386). Further: series mostly up to about 92 µM; nearly all actives have a fitted effect of over 30% in size. In short, it runs like this: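 Read-out: CellTiter-Fluor fluorescence after 1hr reagent incubation, measured in the same wells as the luciferase readout. VM7Luc4E2 cells were exposed to 15 compound concentrations with 10.0nM ICI-182,780 for 22hr at 37C.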

The target of experiment [3] is Progesterone receptor (Homo sapiens) (UniProt P06401). Put plainly: qHTS assay to identify small molecule agonists of the progesterone receptor (PR) signaling pathway (AID 1346784; calls by dose curve; further: nearly all actives have a fitted effect of over 30% in size). In short, it runs like this: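 Agonist mode, quantitative HTS format in a HEK 293T line expressing a UAS-controlled beta-lactamase reporter; 16 hr compound exposure at 37C in 2% charcoal-stripped FBS, then LiveBLAzer B/G FRET fluorescence.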

The target is the same in experiment [4]. Put plainly: qHTS assay to identify small molecule antagonists of the progesterone receptor (PR) signaling pathway (AID 1346795; active means well fitted inhibition curve with a large enough effect in the signal ratio in the repeat runs, not every such curve was filed as active; the % refers to the signal ratio). In short, it runs like this: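 HEK293T PR-UAS-bla reporter cells in charcoal-stripped serum (2%) received compound after a 6 hr settling period, followed by R5020 agonist at 1 nM final; 16 hr incubation preceded the FRET substrate step and fluorescence measurement.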

Experiment [5] can be described thus: qHTS assay to identify small molecule antagonists of the progesterone receptor (PR) signaling pathway - cell viability counter screen (AID 1346798). Further: series mostly up to about 92 µM; nearly all actives have a fitted effect of over 50% in size. The essentials: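 Same-well multiplex: after 16 hr at 37C with compound and R5020 stimulation, HEK293T cells carrying a UAS-bla reporter received LiveBLAzer substrate (2 hr RT), then CellTiter-Glo (30 min RT) for luminescent viability.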

Experiment [6] in a line: qHTS assay to identify small molecule agonists of the progesterone receptor (PR) signaling pathway - cell viability counter screen (AID 1346799; calls by dose curve; further: nearly all actives have a fitted effect of over 45% in size). In short, it runs like this: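 Counter screen for cytotoxicity: compound-treated PR-UAS-bla HEK293T cells (16 hr, 37C, 5% CO2) were assayed with CellTiter-Glo, luminescence measured after 30 min at room temperature.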
A short description of experiment [7]: qHTS assay to identify small molecule agonists of the TGF-beta/Smad signaling pathway - cell viability counter screen (AID 1346829). Further: top concentration of the series differs between compounds; nearly all actives have a fitted effect of over 45% in size. In short, it runs like this: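 CellTiter-Glo luminescence readout; SBE-bla HEK 293T cells, overnight plating, compound 5 hr at 37 C/5% CO2, then bla substrate 2 hr RT, then CellTiter-Glo 30 min RT.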
Experiment [8] in a line: qHTS assay to identify small molecule agonists of the TGF-beta/Smad signaling pathway (AID 1346859; active means well fitted activation curve with a large enough effect in the signal ratio in the repeat runs, not every such curve was filed as active; the % refers to the signal ratio; further: series mostly up to about 77 µM). In short, it runs like this: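 Smad-responsive beta-lactamase reporter cells (HEK 293T) received compounds from DMSO stocks after overnight attachment, were incubated 5 hr, then treated 2 hr with FRET substrate before dual-emission fluorescence measurement (405 nm excitation).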

The target in experiment [9] is Thyrotropin-releasing hormone receptor (Homo sapiens) (UniProt P34981). Kind of experiment: qHTS assay to identify small molecule antagonists of the thyrotropin-releasing hormone receptor (TRHR) signaling pathway (AID 1346877; active means well fitted inhibition curve with a large enough effect in the repeat runs, not every such curve was filed as active; further: series mostly up to about 51 µM). In short, it runs like this: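 HEK293/TRHR cells, 18 h, 37 °C; Ca2+ dye 2 h; cpd 5 min RT; TRH 1 nM final; fluorescence read 3 min, 1 s intervals; 15 concs, triplicate.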

For experiment [10] the target is unchanged. Put plainly: qHTS assay to identify small molecule agonists of the thyrotropin-releasing hormone receptor (TRHR) signaling pathway (AID 1346891; calls by dose curve;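 further: HEK293 cells expressing TRHR with calcium dye readout; series mostly up to about 58 µM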). In short, it runs like this:
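Agonist-mode calcium mobilisation screen: TRHR-transfected HEK293 cells cultured overnight (18 h), dye-loaded for 2 h at 37 °C, exposed to compounds, and monitored by fluorescence for 3 min.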

Experiment [11] can be described thus: Human pregnane X receptor (PXR) small molecule agonists, qHTS cell viability counter screen (AID 1346977). Further: nearly all actives have a fitted effect of over 50% in size. In short, it runs like this:
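Measures live-cell protease fluorescence (CellTiter-Fluor) in PXR-Luc HepG2 cells treated 24hr with compounds at 37C. Cells had 5hr to attach before pin transfer of DMSO solutions.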

Experiment [12] is described as follows: Caspase-3/7 induction in HepG2 cells by small molecules, qHTS assay (AID 1346978). Further: nearly all actives have a fitted effect of over 15% in size. The essentials: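 Wild-type HepG2 cells (2,000/well) were settled 5 h at 37 C, 5% CO2, then exposed to compounds in DMSO for 17 h. Caspase-3/7 activity was read by luminescence 30 min after adding Caspase-Glo 3/7 reagent at room temperature.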
Experiment [13] is described as follows: Caspase-3/7 induction in CHO-K1 cells by small molecules, qHTS assay (AID 1346980). Further: nearly all actives have a fitted effect of over 15% in size. The essentials:
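Wild-type cells were seeded at 1,500 per well and settled 5 hr at 37 C, 5% CO2, then exposed to DMSO-dissolved compounds for 17 hr. Caspase-Glo 3/7 reagent was added, and luminescence was read after 30min at room temperature.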

Experiment [14] can be described thus: Caspase-3/7 induction in HepG2 cells by small molecules, qHTS cell viability counter screen (AID 1346981). Further: series mostly up to about 92 µM; nearly all actives have a fitted effect of over 30% in size. The essentials:
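Fluorescence read-out of live-cell protease activity (CellTiter-Fluor) after 1 hr with reagent. This was measured in the same wells as the caspase-3/7 luminescence, on HepG2 cells exposed to DMSO-dissolved compounds for 16 hr at 37 C.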

The target of experiment [15] is Nuclear receptor subfamily 1 group I member 2 (Homo sapiens) (UniProt O75469). Kind of experiment: Human pregnane X receptor (PXR) small molecule agonists, qHTS assay (AID 1346982). Further: nearly all actives have a fitted effect of over 35% in size. Further: potency means the concentration at half of the fitted maximal effect. In short, it runs like this:
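HepG2 PXR-Luc reporter line, 5% charcoal-stripped FBS; 5 hr pre-incubation, compound (DMSO) 24 hr at 37 C/5% CO2; ONE-Glo 30 min RT; luminescence read-out.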

The nature of experiment [16]: Caspase-3/7 induction in CHO-K1 cells by small molecules, qHTS cell viability counter screen (AID 1346979). Further: nearly all actives have a fitted effect of over 35% in size. In short, it runs like this: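 In the same wells as the caspase read, viability of compound-treated wild-type CHO-K1 cells was assessed using CellTiter-Fluor, added after 16hr at 37C and measured by fluorescence following 1hr further incubation.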
Experiment [17] can be described thus: qHTS assay to identify small molecule antagonists of the TGF-beta/Smad signaling pathway - cell viability counter screen (AID 1346824). Further: nearly all actives have a fitted effect of over 50% in size. In short, it runs like this: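 SBE-bla HEK 293T cells were plated overnight at 37 C, then given compounds in DMSO plus TGF-beta1 (added as 0.25 ng/mL solution) for 5 hr. After the bla read, CellTiter-Glo was added to the same wells and luminescence read after 30 min at room temperature.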

For experiment [18], the target named is Nuclear receptor subfamily 1 group I member 2 (Rattus norvegicus) (UniProt Q9R1A7). Put plainly: Rat pregnane X receptor (rPXR) activation by small molecules, qHTS assay (AID 1346983). Further: nearly all actives have a fitted effect of over 20% in size. The note with it: rPXR luciferase reporter cells, One-Glo luminescence, 24 h; max activation: stronger effect = higher value. The essentials:
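Cell-based rPXR luciferase reporter assay, 2,000 cells per well, rested 5hr at 37 C before compound addition in DMSO, then 24 hr at 37 C. One-Glo reagent was added and luminescence read after 30 min at room temperature.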

Molecules are shown by their SMILES. A number with no mark means an inactive call. Records with an inconclusive call do not appear. Active and inactive are the calls of the source. Unless noted, the call rests on the fitted dose curve; in most records, active means well fitted curve in the direction sought with a large enough effect in the repeat runs; inconclusive means weak or mixed curves; inactive means no such curve, though single readings can be large; an effect the other way counts as inactive or inconclusive.
On the % scale 0 is the no-effect control and ±100 the full control effect.

Nuclear receptor subfamily 1 group I member 2 (Homo sapiens), sequence (O75469 whole entry, looked up): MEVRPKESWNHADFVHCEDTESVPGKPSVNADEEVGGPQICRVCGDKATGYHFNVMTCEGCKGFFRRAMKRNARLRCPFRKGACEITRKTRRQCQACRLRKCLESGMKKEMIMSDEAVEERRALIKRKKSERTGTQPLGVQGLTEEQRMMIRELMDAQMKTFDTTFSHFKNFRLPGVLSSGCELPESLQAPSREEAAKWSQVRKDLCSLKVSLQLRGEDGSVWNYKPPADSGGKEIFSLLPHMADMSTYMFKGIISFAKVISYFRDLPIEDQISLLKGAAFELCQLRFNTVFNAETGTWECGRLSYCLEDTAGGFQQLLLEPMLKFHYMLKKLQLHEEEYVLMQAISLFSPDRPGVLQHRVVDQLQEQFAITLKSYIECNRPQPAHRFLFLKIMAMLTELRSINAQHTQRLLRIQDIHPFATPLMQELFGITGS
Thyrotropin receptor (Homo sapiens), sequence (P16473 whole entry, looked up): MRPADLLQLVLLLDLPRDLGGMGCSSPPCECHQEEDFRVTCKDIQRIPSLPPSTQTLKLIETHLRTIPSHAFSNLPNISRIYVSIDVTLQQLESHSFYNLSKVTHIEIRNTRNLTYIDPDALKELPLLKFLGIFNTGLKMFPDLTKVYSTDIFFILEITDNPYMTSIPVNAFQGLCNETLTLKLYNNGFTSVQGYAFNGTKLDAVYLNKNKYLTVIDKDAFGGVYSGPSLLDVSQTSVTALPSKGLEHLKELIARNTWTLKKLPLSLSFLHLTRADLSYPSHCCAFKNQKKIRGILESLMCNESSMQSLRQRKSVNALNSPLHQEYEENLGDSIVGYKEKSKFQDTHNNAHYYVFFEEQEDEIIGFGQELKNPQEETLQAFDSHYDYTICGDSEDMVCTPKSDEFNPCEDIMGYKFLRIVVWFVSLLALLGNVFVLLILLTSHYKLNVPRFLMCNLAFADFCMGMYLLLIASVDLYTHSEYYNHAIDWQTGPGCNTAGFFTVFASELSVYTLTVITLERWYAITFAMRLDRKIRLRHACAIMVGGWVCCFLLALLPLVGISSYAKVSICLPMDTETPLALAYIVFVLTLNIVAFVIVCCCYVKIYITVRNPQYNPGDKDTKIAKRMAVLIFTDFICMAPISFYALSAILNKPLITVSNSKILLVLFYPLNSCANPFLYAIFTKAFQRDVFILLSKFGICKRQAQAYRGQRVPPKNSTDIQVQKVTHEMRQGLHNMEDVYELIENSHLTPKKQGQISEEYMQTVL
Progesterone receptor (Homo sapiens), sequence (P06401 whole entry, looked up): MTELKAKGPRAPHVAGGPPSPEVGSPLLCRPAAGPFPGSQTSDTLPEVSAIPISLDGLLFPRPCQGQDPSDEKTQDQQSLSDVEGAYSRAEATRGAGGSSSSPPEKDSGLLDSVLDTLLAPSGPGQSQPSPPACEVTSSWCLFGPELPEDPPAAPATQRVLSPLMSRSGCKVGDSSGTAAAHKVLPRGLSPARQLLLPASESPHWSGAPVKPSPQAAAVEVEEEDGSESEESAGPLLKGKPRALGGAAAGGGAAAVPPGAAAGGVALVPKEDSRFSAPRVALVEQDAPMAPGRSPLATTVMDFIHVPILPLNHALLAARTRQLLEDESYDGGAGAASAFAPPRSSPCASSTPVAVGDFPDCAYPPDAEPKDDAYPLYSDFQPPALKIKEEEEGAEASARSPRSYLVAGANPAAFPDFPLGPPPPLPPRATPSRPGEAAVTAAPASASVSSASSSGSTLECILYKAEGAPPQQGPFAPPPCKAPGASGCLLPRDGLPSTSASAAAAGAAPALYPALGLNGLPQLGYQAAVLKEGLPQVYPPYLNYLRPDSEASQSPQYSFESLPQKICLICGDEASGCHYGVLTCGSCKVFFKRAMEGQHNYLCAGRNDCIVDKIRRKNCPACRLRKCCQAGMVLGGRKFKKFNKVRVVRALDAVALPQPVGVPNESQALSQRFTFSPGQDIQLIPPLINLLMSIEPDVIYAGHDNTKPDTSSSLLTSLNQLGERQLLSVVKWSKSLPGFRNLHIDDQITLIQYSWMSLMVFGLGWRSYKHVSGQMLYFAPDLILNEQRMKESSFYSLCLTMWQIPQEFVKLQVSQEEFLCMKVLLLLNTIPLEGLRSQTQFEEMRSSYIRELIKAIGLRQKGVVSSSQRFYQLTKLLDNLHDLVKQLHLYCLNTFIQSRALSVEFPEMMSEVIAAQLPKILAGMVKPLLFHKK
Thyrotropin-releasing hormone receptor (Homo sapiens), sequence (P34981 whole entry, looked up): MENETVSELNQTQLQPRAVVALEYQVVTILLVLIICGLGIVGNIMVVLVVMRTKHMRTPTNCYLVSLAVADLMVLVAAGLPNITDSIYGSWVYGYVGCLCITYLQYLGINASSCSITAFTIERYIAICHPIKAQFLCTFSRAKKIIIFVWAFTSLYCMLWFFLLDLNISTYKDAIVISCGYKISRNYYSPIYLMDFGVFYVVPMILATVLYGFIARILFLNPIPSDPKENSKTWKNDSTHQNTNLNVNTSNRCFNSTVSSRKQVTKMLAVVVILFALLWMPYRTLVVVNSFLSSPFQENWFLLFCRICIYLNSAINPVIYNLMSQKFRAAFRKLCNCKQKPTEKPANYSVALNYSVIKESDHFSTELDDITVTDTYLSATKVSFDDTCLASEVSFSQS
Nuclear receptor subfamily 1 group I member 2 (Rattus norvegicus), sequence (Q9R1A7 whole entry, looked up): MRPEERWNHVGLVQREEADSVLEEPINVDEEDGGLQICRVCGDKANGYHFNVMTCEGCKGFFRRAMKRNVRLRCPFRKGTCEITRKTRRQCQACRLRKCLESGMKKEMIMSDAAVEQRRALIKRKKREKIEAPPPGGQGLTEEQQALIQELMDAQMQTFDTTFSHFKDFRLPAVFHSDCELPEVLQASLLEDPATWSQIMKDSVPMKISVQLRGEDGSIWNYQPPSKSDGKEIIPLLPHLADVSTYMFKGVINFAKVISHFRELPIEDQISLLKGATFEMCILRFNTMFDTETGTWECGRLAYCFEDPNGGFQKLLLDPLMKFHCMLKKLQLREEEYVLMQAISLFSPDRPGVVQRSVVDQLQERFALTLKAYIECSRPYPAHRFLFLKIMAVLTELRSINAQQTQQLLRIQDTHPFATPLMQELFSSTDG

Regarding `C=C/C(C)=C/C/C=C(\C)CCC=C(C)C`, the Potency entry in experiment [1], in experiment [2], in experiment [3], in experiment [4], in experiment [5] and in experiment [6] was “inactive” in each case. In addition, the Potency entry in [7], in [8], in [10], in experiment [11], in experiment [12] and in [13] was “inactive” throughout. In [14], the Potency result is “inactive”. For the same molecule, the outcome in experiment [9] was inactive. Besides, the Potency in experiment [15] is 27.3 µM (active).

For the molecule `CCC(OCCCOC)OC(C)=O` (stereo not given), the Potency result in experiment [1], in [2], in [3], in [4], in experiment [5] and in experiment [6] was “inactive” in each case. For the same molecule, the Potency result in experiment [7], in [8], in [10], in experiment [11], in experiment [12] and in experiment [16] was “inactive” each time. Also, the Potency entry in [13], in [14] and in experiment [15] was “inactive” throughout. In addition, the outcome in [9] was inactive.

Consider `O=c1[nH]ncc2ccccc12`, for which the Potency entry in [1], in experiment [2], in [3], in experiment [4], in experiment [5] and in experiment [6] was “inactive” each time. For the same molecule, the Potency result in experiment [7], in experiment [8], in experiment [10], in experiment [11], in experiment [12] and in [16] was “inactive” each time. Besides, the Potency entry in experiment [13], in experiment [14] and in experiment [15] was “inactive” throughout. Moreover, the molecule was classed as inactive in experiment [9].

For `O=C(Nc1cccc2c(=O)cc(-c3nn[nH]n3)oc12)c1ccc(OCCCCc2ccccc2)cc1`, the Potency result in experiment [1], in experiment [2], in experiment [3], in experiment [4], in [5] and in [17] was “inactive” each time. For the same molecule, the Potency result in experiment [7], in [10], in experiment [11], in experiment [12], in experiment [16] and in experiment [13] was “inactive” throughout. Further, the Potency entry in [14] and in experiment [15] was “inactive” each time. Besides, the result in experiment [9] was inactive.

Turning to `C1COC1`, the Potency entry in experiment [1], in [2], in experiment [3], in [4], in [5] and in experiment [6] was “inactive” throughout. Further, the Potency result in experiment [17], in experiment [8], in [10], in experiment [12], in experiment [16] and in experiment [13] was “inactive” in each case. Further, the Potency entry in experiment [14] and in [15] was “inactive” each time. In addition, in [9], the result was inactive.

Take `Cc1cc(C)cc(N)c1`: the Potency entry in experiment [1], in experiment [2], in experiment [3], in experiment [4], in experiment [5] and in experiment [6] was “inactive” throughout. Also, the Potency entry in [7], in [8], in experiment [10], in experiment [11], in experiment [12] and in experiment [16] was “inactive” each time. Also, the Potency entry in experiment [13] and in experiment [14] was “inactive” in each case. Also, the molecule was called inactive in experiment [9]. Moreover, the Potency in experiment [15] is 61.9 µM (active).

As for `O=c1[nH]c2ccc(Cl)cc2o1`, the Potency entry in experiment [1], in experiment [2], in [3], in experiment [4], in experiment [5] and in experiment [6] was “inactive” throughout. Besides, the Potency result in experiment [17], in [8], in [12], in experiment [13] and in experiment [14] was “inactive” each time.

On to `C=CCc1ccccc1OCC(O)CNC(C)C` (stereo not given), for which the Potency result in experiment [1], in [2], in experiment [3], in [4], in experiment [5] and in experiment [17] was “inactive” each time. The Potency result in experiment [7], in experiment [8], in experiment [10], in experiment [11], in experiment [12] and in experiment [16] was “inactive” each time. Also, the Potency result in experiment [13], in experiment [14] and in [15] was “inactive” each time. For the same molecule, the molecule was called inactive in experiment [9].

As for `CCOC(=O)OC(C)OC(=O)[C@@H]1N2C(=O)[C@@H](NC(=O)[C@H](N)c3ccccc3)[C@H]2SC1(C)C` (stereo not given in full), the Potency result in experiment [1], in [2], in experiment [3], in experiment [4], in experiment [5] and in [6] was “inactive” in each case. Further, the Potency result in experiment [7], in [8], in [10], in experiment [11], in experiment [12] and in experiment [16] was “inactive” in each case. Besides, in experiment [14], the Potency result is “inactive”. Besides, in [9], the result was inactive. The max activation in experiment [18] is 0.482%.

The values are drawn from PubChem BioAssay (Tox21).
